Hits are enriched below; roughly 19% of the tested compounds scored in any of these assays.
IL1B secr inh = qHTS for Inhibitors of Inflammasome Signaling: IL-1-beta AlphaLISA Primary Screen. activity change, % at 57.5 µM. 360,000 compounds, 4.7% hits. THP-1 LPS/ATP IL-1B secretion, AlphaLISA, 16 h; hits give low values; in the data active means activity change below about -50%; inconclusive means mostly about -30% to -49%; further: on the % scale 0 is the no-effect control and ±100 the full control effect
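THP-1 cells pretreated 1 hr with compounds (up to 57.5 uM final), then stimulated with LPS (250 ng/mL final) plus ATP (1.25 mM final); secreted IL-1B measured by AlphaLISA after 16 hr, decreased signal indicating inhibition.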
DT40 TDP1 no CPT = qHTS for Inhibitors of human tyrosyl-DNA phosphodiesterase 1 (TDP1): qHTS in cells in absence of CPT; AID 686978, 2013; 420,000 compounds, 15% hits; Potency, µM (highest dose often 46.2 µM), for the others: at the top dose activity change, negative = growth inhibition, actives largely listed as inhibitors; DT40 Tdp1-/- hTDP1 cells, no CPT, ATP luminescence, 48 h; further: potency means the concentration at half of the fitted maximal effect; on the % scale 0 is the no-effect control and ±100 the full control effect; nearly all actives have a fitted effect of over 55% in size
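Growth kinetics read by CellTiter-Glo luminescence after ≥48 hr at 37 °C. Cells: DT40 Tdp1-/- stably carrying human TDP1, 400 per well, compound exposure in the absence of CPT (DMSO vehicle).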
DT40 TDP1 CPT = qHTS for Inhibitors of human tyrosyl-DNA phosphodiesterase 1 (TDP1): qHTS in cells in presence of CPT | chicken DT40 Tdp1-/-;hTDP1 cells + 20 nM CPT, ATP luminescence, 48 h | Potency, µM (highest dose often 46.2 µM), without a hit: at the highest dose activity change, negative = growth inhibition, actives largely listed as inhibitors | 420,000 compounds, 12% hits | AID 686979, 2013; further: potency means the concentration at half of the fitted maximal effect; on the % scale 0 is the no-effect control and ±100 the full control effect; nearly all actives have a fitted effect of over 55% in size
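Chicken DT40 Tdp1-/- cells stably complemented with human TDP1 were seeded at 400 cells/well in medium containing 20 nM camptothecin, exposed to pin-transferred compounds, and grown at 37 °C for at least 48 hr. Viability was read as ATP luminescence.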
ASM inhibitor = Inhibitors of Secretory Acid Sphingomyelinase (S-ASM): qHTS | Sphingomyelin phosphodiesterase (Homo sapiens), P17405 | placental ASM, HMU-PC fluorogenic substrate, 60 min | Potency, µM (series often up to 57.5 µM), inactives show at the highest dose activity change, negative = inhibition, usual class: inhibitors | 340,000 compounds, 0.006% hits | AID 504937, 2011; further: potency means the concentration at half of the fitted maximal effect
Target sequence (P17405 47-631 limits assumed): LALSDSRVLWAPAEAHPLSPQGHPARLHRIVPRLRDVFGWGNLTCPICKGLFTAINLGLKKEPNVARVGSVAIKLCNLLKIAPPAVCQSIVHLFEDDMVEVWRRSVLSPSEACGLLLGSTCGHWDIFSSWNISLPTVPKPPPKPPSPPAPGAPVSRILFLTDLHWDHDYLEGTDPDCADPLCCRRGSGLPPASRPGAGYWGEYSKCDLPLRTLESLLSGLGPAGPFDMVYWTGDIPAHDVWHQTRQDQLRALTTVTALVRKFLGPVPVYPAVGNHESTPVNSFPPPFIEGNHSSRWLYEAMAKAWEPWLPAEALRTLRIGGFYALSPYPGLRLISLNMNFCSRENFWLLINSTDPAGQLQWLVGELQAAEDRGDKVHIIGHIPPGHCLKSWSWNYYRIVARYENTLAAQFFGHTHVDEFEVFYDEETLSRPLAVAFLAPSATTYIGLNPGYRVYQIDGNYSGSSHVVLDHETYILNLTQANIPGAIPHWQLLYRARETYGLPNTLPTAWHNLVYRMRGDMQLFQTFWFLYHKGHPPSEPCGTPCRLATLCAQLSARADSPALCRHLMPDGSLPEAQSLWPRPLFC
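Human placenta-derived ASM preincubated with compound 10 min at room temperature, then reacted with 9 uM (final) fluorogenic HMU-PC substrate for 60 min at 37 C. Stop solution raises pH to 10; fluorescence read at Ex 386/Em 447 nm.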
HepG2 viability = qHTS for Inhibitors of TGF-b: Cytotox Counterscreen; HepG2 CAGA-GFP viability, ATP luminescence, 18 h; Potency, µM (doses to about 46.1 µM), for the others: at the highest dose activity change, negative = cytotoxicity, actives largely listed as cytotoxic; 410,000 compounds, 0.76% hits; AID 588856, 2011; further: potency means the concentration at half of the fitted maximal effect
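HepG2 CAGA-GFP cells (1000/well, DMEM with 1% FBS) received compound, then TGF-beta at 500 pg/mL final, and were incubated 18 hours at 37 degrees C. Viability was read by CellTiter-Glo luminescence. Media-only wells were set as complete cell-killing and DMSO as no toxicity.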
TGFb inhibitor = qHTS for Inhibitors of TGF-b. HepG2 CAGA-GFP TGF-b/SMAD3 reporter, GFP fluorescence, 18 h; TGF-beta stimulated, 500 pg/mL final. Potency, µM (doses to about 46.1 µM), without a hit: top-dose activity, negative = inhibition, actives largely listed as inhibitors. AID 588855, 2011. 410,000 compounds, 1.2% hits; further: potency means the concentration at half of the fitted maximal effect; on the % scale 0 is the no-effect control and ±100 the full control effect; nearly all actives have a fitted effect of over 65% in size
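Cell-based qHTS in HEPG2 carrying a CAGA-GFP Smad reporter; compounds added before 500 pg/mL final TGF-beta, 18 h incubation at 37 degrees C, GFP fluorescence quantified per cell by imaging cytometry.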
Active calls of the source: *; ? = inconclusive; . = no result shown. Unless noted, the call rests on the fitted dose curve; in most records, active means well fitted curve in the direction sought with a large enough effect; inconclusive means small, poorly fitted or top-dose-only effect, or another doubt; inactive means no such curve, though single readings can be large; an effect the other way counts as inactive or inconclusive.

SMILES	IL1B secr inh	DT40 TDP1 no CPT	DT40 TDP1 CPT	ASM inhibitor	HepG2 viability	TGFb inhibitor
COc1ccc(OC)c(CCNC(=O)c2nc(-c3ccc(Cl)cc3)n3c2CCCCC3)c1	.	9.2µM*	10µM*	.	-9%	?
O=C(CN1C(=O)C2CCCCC2C1=O)OCC(=O)c1ccc(F)cc1 (stereo unspecified)	1	-3%	5%	1%	-3%	2%
O=S(=O)(c1ccc2c(c1)OCCO2)N1CCC(c2nc3ccc(Cl)cc3[nH]2)CC1	-72*	12µM*	8.2µM*	-2%	-50%	?
Cc1cccc(NC(=O)CSCC(=O)N2CCN(Cc3ccc4c(c3)OCO4)CC2)c1	10	-21%	-17%	1%	-2%	?
Cc1ccc(C)c(NC(=O)Nc2nnc(N(CC(C)C)CC(C)C)s2)c1	.	?	?	.	-11%	?
CNc1c(Br)cc(C=O)cc1Br	.	-29%	?	.	2%	12%
Cc1ccc(S(=O)(=O)NCC(=O)OCC(=O)N2C(C)CCCC2C)cc1 (stereo unspecified)	-30	2%	0%	0%	-5%	-4%
COC(=O)c1c(-c2ccc(Cl)cc2)noc1N1CCN(c2ccccc2OC)CC1	.	?	?	.	-12%	-16%
O=C(CSc1nc2ccccc2s1)NC1CCCC1	13	8%	10%	-2%	-11%	2%
COc1ccccc1CNc1ncnc2c1nnn2C	.	-3%	15%	.	5%	2%
COc1ccccc1C(=O)NNC(=O)c1cc2ccccc2cc1O	79	18µM*	13µM*	.	-27%	-20%
Cc1nn(CC(=O)OCC(=O)NC(C)c2ccccc2)c(C)c1[N+](=O)[O-] (stereo unspecified)	0	-26%	-23%	-2%	-9%	-12%
Cc1ccc2nc(N(CCCN(C)C)C(=O)c3ccc(S(=O)(=O)N4CCCCCC4)cc3)sc2c1	.	?	?	-4%	16µM*	?
COc1cccc(/C=C/C(=O)OCC(=O)c2ccc3c(c2)NC(=O)CO3)c1OC	6	-23%	6%	1%	-16%	-9%
Cc1ccc(Nc2cc(C)nn2-c2nc(C)cc(=O)[nH]2)cc1	-110*	0.56µM*	0.79µM*	?	-27%	2.2µM*
O=C(Nc1ccc(F)cc1F)Nc1ccc(F)cc1F	0	?	-30%	7%	-20%	-2%
O=S(=O)(c1ccc(F)c(F)c1)N1CCCCCCC1	-7	?	-26%	.	-2%	-1%
O=C(Nc1ccc2nc(-c3ccco3)c(-c3ccco3)nc2c1)NC1CC1	-2	23µM*	21µM*	458%	-27%	?
CCc1ccc(C2NC(=S)NC3=C2C(=O)N(c2ccccc2OC)C(c2ccc(CC)cc2)N3)cc1 (stereo unspecified)	-79*	18µM*	16µM*	-24%	-81%	?
COc1ccc(CCNc2ccncn2)cc1	-5	15µM*	9.2µM*	4%	1%	-14%
Cc1cccc(-c2noc(CN(C(=O)c3ccc(C)c(C)c3)C(C)C)n2)c1	.	3.7µM*	5.2µM*	.	-49%	?
O=C(CN1CCN(C(=O)CCC(=O)N2CCC(c3ccccc3)=N2)CC1)Nc1ccc(F)cc1	-9	23µM*	?	3%	-20%	-25%
O=C(NC(=S)NC1CCCc2ccccc21)c1ccco1 (stereo unspecified)	-9	?	16µM*	-2%	-17%	-23%
CC(Sc1nc2ccccc2s1)C(=O)N(C)Cc1ccccc1 (stereo unspecified)	-67*	-27%	-5%	-4%	-32%	0%
CC(C)Cc1nnc(NC(=O)C23CC4CC(CC(C4)C2)C3)s1	38	18µM*	?	4%	-1%	2%
SMILES	IL1B secr inh	DT40 TDP1 no CPT	DT40 TDP1 CPT	ASM inhibitor	HepG2 viability	TGFb inhibitor
Cc1cc(S(=O)(=O)NCCCN2CCOCC2)ccc1Br	11	2%	-5%	-1%	3%	5%
COc1ccc(NC(=O)c2cnc(Nc3ccc(C)c(Cl)c3)c3ccccc23)c(OC)c1	.	-34%	-17%	.	-13%	?
COC(=O)c1ccc(Cl)cc1NC(=O)Nc1nnc(N(C)C2CCCCC2)s1	.	-21%	-5%	.	-10%	?
Cc1nn(-c2ccccc2)c(C)c1C(=O)OCC(=O)c1c(N)n(CC(C)C)c(=O)n(C)c1=O	?	18µM*	21µM*	-5%	-4%	?
O=C1/C(=C/c2ccco2)N=C(N2CCCCC2)N1c1ccccc1	-8	18µM*	21µM*	243%	-14%	-6%
COc1ccc(OCc2nc3c4c(ncn3n2)-c2ccccc2CC42CCCC2)cc1	6	?	?	-3%	14%	1%
O=C(CSc1nc(-c2cccs2)nc2cc(=O)[nH]n12)Nc1ccccc1	.	0%	2%	.	-8%	-38%

Compound activity deposited in PubChem by National Center for Advancing Translational Sciences (NCATS).
